This is an account of results in PubChem BioAssay (Tox21).

The source made the active and inactive calls. The call rests on the fitted dose curve; in most records, active means well fitted inhibition curve with a large enough effect in the repeat runs (not every such curve was filed as active); inconclusive means weak or mixed curves; inactive means flat fitted curve, though single readings scatter.

Chain of Thyrotropin-releasing hormone receptor (Homo sapiens) (P34981 whole entry, looked up): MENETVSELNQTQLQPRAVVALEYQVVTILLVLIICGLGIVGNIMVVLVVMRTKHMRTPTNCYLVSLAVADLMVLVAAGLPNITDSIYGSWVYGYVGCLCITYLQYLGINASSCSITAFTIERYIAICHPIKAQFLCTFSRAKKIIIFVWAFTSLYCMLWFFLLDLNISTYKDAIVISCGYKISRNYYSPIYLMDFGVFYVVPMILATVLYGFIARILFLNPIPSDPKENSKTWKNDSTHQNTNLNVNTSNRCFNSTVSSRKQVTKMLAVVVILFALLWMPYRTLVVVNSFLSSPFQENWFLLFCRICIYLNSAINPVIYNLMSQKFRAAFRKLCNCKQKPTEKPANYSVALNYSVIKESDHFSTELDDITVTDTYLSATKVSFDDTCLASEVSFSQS

The target of this assay is Thyrotropin-releasing hormone receptor (Homo sapiens) (UniProt P34981). The assay can be described thus: qHTS assay to identify small molecule antagonists of the thyrotropin-releasing hormone receptor (TRHR) signaling pathway (AID 1346877). The note with it: TRHR-HEK293, TRH-induced calcium fluorescence, antagonist mode; series mostly up to 51.3 µM. The text has this:
National Center for Advancing Translational Sciences [NCATS]
NIH Chemical Genomics Center [NCGC]
U.S. Environmental Protection Agency [EPA]
National Institutes of Environmental Health Sciences [NIEHS]
National Toxicology Program [NTP]
U.S. Food and Drug Administration [FDA]
Thyrotropin-releasing hormone (TRH) receptor (TRHR) is a G-protein-coupled receptor which binds the tripeptide thyrotropin releasing hormone. TRHR is found in the brain and, when bound by TRH, acts (through phospholipase C) to increase intracellular inositol trisphosphate. It plays a crucial role in the anterior pituitary where it controls the synthesis and secretion of thyroid stimulating hormone and prolactin. The TRHR-Hek293 assay is a cell-based assay, and it has the potential to screen G protein-coupled receptors. A compound/drug can either activate (agonist) or suppress (antagonist) GPCRs that can be monitored by levels of intracellular calcium. In this assay, the Tox21 10K compound library was screened to identify potential TRHR antagonists.
Tox21 Assay Protocol Summary:
The TRHR-Hek293 cells were dispensed at 1500cells/4uL/well in 1536-well black-clear bottom plates using a Multidrop dispenser. After the assay plates were incubated at a 37 C/5% CO2 incubator for 18 hours, 4 uL of Dye-Loading Solution was added to each well. The plates were incubated at 37 C for 2 hours. For agonist mode, 23 nL of compounds dissolved in DMSO, positive controls or DMSO only was transferred to the assay plate by a pin tool. The fluorescence intensity in the plates was measured using FDSS 7000EX kinetic plate reader for 3 min at 1 sec intervals. For antagonist mode, 23 nL of compounds dissolved in DMSO, positive controls or DMSO only was transferred to the assay plate by a pin tool. After 5 min incubation at room temperature, 1 uL of TRH was added on the top of the cell/compound mixtures to achieve a final agonist concentration of 1 nM. The fluorescence intensity in the plates was measured using FDSS 7000EX kinetic plate reader for 3 min at 1 sec intervals. Each test compound was measured at 15 concentrations and in triplicates.
A general note: qHTS replaces the single test concentration by a dilution series.
Turning to `NC(=O)OCC(COC(N)=O)c1ccccc1`, the result was inactive. With `CCN1CCCC1=O`, the outcome was inactive.

Turning to `C=C(C)OC(C)=O`, the result was inactive. For the compound `CN(C)C=O`, the result was inactive. `Cc1c(N(C)CS(=O)(=O)O)c(=O)n(-c2ccccc2)n1C`: the outcome was inactive. `COc1ccccc1O`: the result was inactive. For `CC(C)Cc1ccc(C(C)C(=O)O)cc1` (stereo not given) the value was “inactive”. Take `COCC(C)N` (stereo not given): the result was inactive. For `CCc1cc(C(N)=S)ccn1`, the outcome was inactive.

Turning to `C1CNCCN1`, the result was inactive. Next, `CN/C(=C\[N+](=O)[O-])NCCSCc1ccc(CN(C)C)o1`: “inactive”; `C#C[C@]1(O)CC[C@H]2[C@@H]3CCc4cc(O)ccc4[C@H]3CC[C@@]21C`: “inactive”. For `CC1=NN(c2ccccc2)C(=O)C1`, the outcome was inactive. Take `CC(=O)/C=C/C1=C(C)CCCC1(C)C`: the result was inactive. Take `CCCCCCCCOc1ccc(C(=O)c2ccccc2)c(O)c1`: the result was inactive.

For `NCCNc1cccc2ccccc12`, the result was inactive. For the compound `OCCCc1ccccc1`, the outcome was inactive. Turning to `c1ccc2[nH]c(-c3cscn3)nc2c1`, the result was inactive. For `COc1ccc(C(=O)c2ccccc2)c(O)c1` the value was “inactive”. `Cc1cnc(NC(=O)C2=C(O)c3ccccc3S(=O)(=O)N2C)s1`: the outcome was inactive. Next, `N[C@@H](Cc1c[nH]c2ccc(O)cc12)C(=O)O`: “inactive”; `CN(C)Cc1cc(CN(C)C)c(O)c(CN(C)C)c1`: “inactive”.

For `COCCOCCOC`, the result was inactive. In the case of `CC(C)(C)CC(C)(C)c1ccc(O)c(-n2nc3ccccc3n2)c1`, the result was inactive.

For the compound `CCn1cc(C(=O)O)c(=O)c2ccc(C)nc21`, the result was inactive. Turning to `COc1ccc(O)cc1`, the result was inactive.

As for `N[C@@H](Cc1c[nH]c2ccccc12)C(=O)O`, the result was inactive. Next, `CCCCOCCOCCOC(C)=O`: “inactive”; `Nc1cccc(N)c1`: “inactive”; `C[C@]12CC[C@@H]3c4ccc(O)cc4CC[C@H]3[C@@H]1CCC2=O`: “inactive”. On to `C=C(C)C(N)=O`, for which the outcome was inactive. Take `CC1(C)O[C@@H]2[C@@H](CO[C@@]3(COS(N)(=O)=O)OC(C)(C)O[C@@H]23)O1`: the outcome was inactive. Turning to `CCOC(=O)C(C)(C)Oc1ccc(Cl)cc1`, the result was inactive. For `CC(=O)OC/C=C(C)/C=C/C=C(C)/C=C/C1=C(C)CCCC1(C)C` the value was “inactive”; for `CC(C)CC(C)CC(O)CC(C)C` (stereo not given), “inactive”; for `COc1cc(C=O)ccc1O`, “inactive”. On to `O=C(O)CN(CC(=O)O)CC(=O)O`, for which the outcome was inactive. For `Cc1cccc(C)c1O` the value was “inactive”; for `CCOCCO`, “inactive”. Next, `Cc1cccc2ccccc12`: “inactive”.
